# Sampled rows, rich in hits. Any-hit rate of the full collection: about 11%.
# IMPase Li cell: cell-permeable IMPase inhibitors with lithium potentiation. CHO-M1 cells, IP1 TR-FRET (IP-One), carbachol + lithium. Potency, µM (top dose mostly 59.4 µM), for inactives: at the top dose activity, negative = IMPase inhibition, actives largely listed as inhibitors. 0.35% of 210,000 active. AID 1457;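 further: IP1 builds up when IMPase is blocked and the TR-FRET signal falls; potency means the concentration at half of the fitted maximal effect; plate controls were basal vehicle for no effect and high inhibitor control for full effect; nearly all actives have a fitted effect of over 50% in size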
#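 IP1 accumulation measured by competitive TR-FRET in lysed CHO-M1 cells after 30 min compound exposure at 37C, with a small lithium addition to potentiate weak responses. Hill-equation AC50 from ratio and donor-channel data.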
# NPSR antag: neuropeptide S receptor (human) antagonism, cAMP. 1% of 220,000 active. Q6W5P4. CHO-NPSR cells, cAMP TR-FRET, antagonist mode. Potency, µM (series often up to 38.3 µM), for inactives: at the highest dose activity change, negative = inhibition, actives largely listed as inhibitors; further: potency means the concentration at half of the fitted maximal effect; nearly all actives have a fitted effect of over 50% in size
# Target sequence (Q6W5P4 whole entry, looked up): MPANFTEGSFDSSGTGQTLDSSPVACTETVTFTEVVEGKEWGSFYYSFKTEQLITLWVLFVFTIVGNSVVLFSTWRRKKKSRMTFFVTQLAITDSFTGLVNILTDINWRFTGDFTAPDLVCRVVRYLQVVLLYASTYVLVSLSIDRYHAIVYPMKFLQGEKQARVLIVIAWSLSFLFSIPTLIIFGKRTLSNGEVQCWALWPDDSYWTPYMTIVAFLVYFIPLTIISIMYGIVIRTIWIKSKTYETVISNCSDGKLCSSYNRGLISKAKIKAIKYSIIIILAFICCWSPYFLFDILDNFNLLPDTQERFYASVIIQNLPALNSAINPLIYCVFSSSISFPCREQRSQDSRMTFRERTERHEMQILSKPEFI
# IMPase cell inh: membrane-permeable compound that blocks inositol monophosphatase; P97697; CHO-M1 cells, IP1 accumulation, HTRF TR-FRET ratio; inhibition (IP1 accumulation), % at 46.1 µM; 120,000 tested, under 10 active; active means well fitted curve in the direction sought with a large enough effect in the signal ratio, not every such curve was filed as active; inconclusive means small, poorly fitted or top-dose-only effect, or a change in a side signal; inactive means no such curve, though single readings can be large or run the other way; the % refers to the signal ratio;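 further: cells stimulated with carbachol in lithium chloride buffer; plate controls were DMSO basal wells for no effect and reference inhibitor wells for full effect; higher means more IMPase inhibition seen as more IP1 and lower FRET ratio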
#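 In this qHTS, compounds (final up to 46 uM) act on CHO-M1 cells that are then activated through the M1 receptor with carbachol, in pH 7.4 buffer containing 50 mM LiCl, for 30 min. IP1 accumulation is quantified by the IP-One immunoassay.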
# PNC inhibitor: inhibitors of perinucleolar compartment assembly | 3.1% of 140,000 active | activity change (PNC), negative = inhibition, % at 10 µM | PC3M PTB-GFP, PNC prevalence imaging, 16 h; stronger effect = lower value;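 active means readout at or below -70, meaning at least 70% loss of cells showing the perinucleolar compartment, a nuclear body marking cancer cells; inconclusive means readout between -30 and a set limit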;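 further: plate controls were DMSO wells for no effect and camptothecin positive control wells for full effect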
#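 Compounds are pinned in duplicate onto adhered PC3M cells stably expressing GFP-tagged PTB and incubated 16 h at 37 C. Cells are then fixed, nuclei stained with Hoechst, and PNC-positive cells counted.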
# ALDH1A1 inh: blocks purified human ALDH1A1 activity. 7.3% of 220,000 active. P00352. Potency, µM (top dose mostly 75.3 µM), for inactives: at the top dose activity, negative = inhibition, actives largely listed as inhibitors. Purified ALDH1A1, NADH fluorescence, propionaldehyde substrate; active means well fitted inhibition curve with a large enough effect, not every such curve was filed as active; inconclusive means small, poorly fitted or top-dose-only effect, or another doubt; inactive means no such curve, though single readings can be large or run the other way;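 further: potency means the concentration at half of the fitted maximal effect; plate controls were no enzyme wells and a reference inhibitor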
# HPGD inh: inhibitors of human 15-hydroxyprostaglandin dehydrogenase (HPGD); purified HPGD, NADH fluorescence kinetic, PGE2 substrate; Potency, µM, for inactives: at the highest dose activity change, negative = inhibition, hits mostly inhibitors; 4.3% of 150,000 active; AID 894; active means well fitted inhibition curve with a large enough effect, not every such curve was filed as active; inconclusive means small, poorly fitted or top-dose-only effect, or another doubt; inactive means no such curve, though single readings can be large or run the other way; further: potency means the concentration at half of the fitted maximal effect
# Target sequence (P15428 whole entry, looked up): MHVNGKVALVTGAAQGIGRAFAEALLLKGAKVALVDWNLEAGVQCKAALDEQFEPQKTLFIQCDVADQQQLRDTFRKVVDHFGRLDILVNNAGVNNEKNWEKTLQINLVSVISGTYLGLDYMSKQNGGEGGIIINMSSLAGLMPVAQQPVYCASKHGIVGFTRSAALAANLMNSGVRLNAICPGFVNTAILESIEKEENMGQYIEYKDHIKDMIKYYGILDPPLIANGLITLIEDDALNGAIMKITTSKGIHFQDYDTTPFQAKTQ
#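 NADH formation kinetics: reaction with 30 uM PGE2 and 1 mM NAD+ (final), 20 nM enzyme, Tris-HCl pH 8 with Tween 20, after 15 min compound preincubation at room temperature. Fluorescence change, last versus first of five reads.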
# An asterisk follows results filed as active; ? = inconclusive; · = no result given; [ ] = dose if it differs, or a comment. Unless noted, the call rests on the fitted dose curve; in most records, active means well fitted curve in the direction sought with a large enough effect; inconclusive means small, poorly fitted or top-dose-only effect, or another doubt; inactive means no such curve, though single readings can be large; an effect the other way counts as inactive or inconclusive. Unless noted, on the % scale 0 is the no-effect control and ±100 the full control effect.
SMILES,IMPase Li cell,NPSR antag,IMPase cell inh,PNC inhibitor,ALDH1A1 inh,HPGD inh
O=C(c1ccccc1)c1cnc(-c2ccccc2)s1,-5.2%,-13.5%,·,·,?,·
CCOC(=O)c1[nH]c(C)c(C(=O)NC2CCCC2)c1C,-4.6%[38.3 µM],-7.1%[46.1 µM],-7.5,8.7,1.7%,17.8µM*
NNC(=O)c1snnc1-c1ccccc1,·,-3.6%,·,·,·,·
CCn1nnnc1-c1ccc(OC)c(S(=O)(=O)NCc2ccccc2)c1,38.6%[38.3 µM],-11.9%[46.1 µM],5.7,-4.5,1.89µM*,20µM*
COc1ccc(CCc2nnc(CCC(=O)NCc3cnc4ccccn34)o2)cc1,6.8%,-16.0%,·,·,?,·
COc1ccccc1-n1c(SCC(N)=O)nnc1-c1ccc(S(=O)(=O)N2CCCCC2)cc1,-1.5%[38.3 µM],-8.3%[46.1 µM],9.6,26.8,4.47µM*,-6.0%
S=C(c1ccc(Cl)cc1)N1CCN(Cc2ccccc2)CC1,10.8%,-7.6%,·,·,-18.3%,·
CC1CC(C)CN(C(=O)/C=C/c2ccc([N+](=O)[O-])s2)C1 (configuration not stated),?,-47.8%,·,·,2.82µM*,·
CC(NC(=O)NNC(N)=S)(C(F)(F)F)C(F)(F)F,·,18.1%,·,·,·,·
Cc1ccc(OCC(=O)c2ccc(Cl)s2)c([N+](=O)[O-])n1,18.8%,-13.8%,·,·,2.24µM*,·
CCN(CC)c1ccc(/C=C2\NC(=O)NC2=O)cc1,19.3%,-23.5%,22.2,-18.3,2.9%,-11.2%
O=C1/C(=C\c2cccs2)N=C(c2cccs2)N1Nc1ccccc1,45.0%[38.3 µM],-3.1%[46.1 µM],-2.0,15.1,14.1µM*,-28.2%
CCCCn1ccnc1C(=O)c1cc(S(=O)(=O)N2CCOCC2)ccc1C,26.1%[38.3 µM],-5.0%[46.1 µM],2.6,?,5.4%,-9.2%
Nc1cc(=O)[nH]c(SCC(=O)Nc2ccc(S(=O)(=O)N3CCOCC3)cc2)n1,-1.4%[38.3 µM],-2.9%[46.1 µM],3.7,79.9,?,-21.3%
O=C1CN(C(=O)c2cc3ccccc3oc2=O)C(c2ccc(F)cc2)c2cc(F)ccc2N1 (configuration not stated),1.0%,-27.2%,·,17.3,-4.9%,-23.1%
Cc1cccc(CN2CCN(C(=O)CCl)CC2)c1,·,11.1%[46.1 µM],0.2,33.5,0.316µM*,·
COc1ccc(CCNC(=O)CSc2nnnn2-c2ccccc2OC)cc1OC,24.9%[38.3 µM],-18.2%[46.1 µM],4.7,25.1,0.282µM*,-9.5%
Cc1ccc(-n2c(C)cc(/C=N/NC(=O)Cn3c4ccccc4c(=O)c4ccccc43)c2C)cc1,1.6%,-7.4%,·,0.4,?,?
CC(C)C1Cc2c(C#N)c(N)n(C)c(=S)c2CO1 (configuration not stated),-10.2%[38.3 µM],14.0%[46.1 µM],4.7,22.0,-4.1%,-14.1%
CN(C)/C=C/c1onc(-c2ccccc2Cl)c1C#N,21.9%,-19.3%,·,·,6.31µM*,·
COc1ccc(NC(=O)CN2CCc3ccccc3C2)cc1OC,-2.2%,-0.5%,·,·,14.4%,·
COc1ccc(-c2nc(CS(=O)CC(=O)NCC3CCCO3)c(C)o2)cc1 (configuration not stated),-0.1%[38.3 µM],-1.9%[46.1 µM],-2.0,-12.5,-12.1%,-15.1%
CC(C)(C)c1cc(CN2CCCCC2)cc(C(C)(C)C)c1O,60.6%[38.3 µM],-15.0%[46.1 µM],0.3,-22.9,14.1µM*,-2.1%
CC(=O)N(C(C)=O)N1C(=O)C2C3c4ccccc4C(c4ccccc43)C2C1=O (configuration not stated),17.5%,-41.8%,·,·,2.8%,·
O=S1(=O)N=C2CCCCCN2C(c2ccc(F)cc2)N1 (configuration not stated),5.3%,5.2%,·,·,3.6%,·
SMILES,IMPase Li cell,NPSR antag,IMPase cell inh,PNC inhibitor,ALDH1A1 inh,HPGD inh
Cn1c(=O)cc(SCC(=O)NCC2CCCO2)c2ccc(Cl)cc21 (configuration not stated),?,10µM*,-13.2,-10.5,-8.3%,14.1µM*
CC(=O)c1cc(C(=O)Nc2ccccc2C(=O)O)oc1C,-3.2%[38.3 µM],-10.4%[46.1 µM],-8.4,-9.3,0.708µM*,?
Cc1ccc(-c2ccc(/C=N/O)o2)cc1[N+](=O)[O-],0.4%,4.0%,·,·,3.16µM*,·
CCOc1c2ccc(C(=O)NCc3cc(C(F)(F)F)cc(C(F)(F)F)c3)cc2nn1CCOC,-9.0%[38.3 µM],-10.7%[46.1 µM],1.9,63.8,?,?
CCCC(c1nnnn1CC1CCCO1)N1CCN(c2ccccc2)CC1 (configuration not stated),10.6%,3.2%,·,·,-2.9%,·
Cc1ccc(N2C(=O)CC(NCC3CCCO3)C2=O)cc1 (configuration not stated),-2.3%,-14.3%,·,·,20µM*,·
N#C/C(Cn1c[n+](NC(=O)Nc2ccccc2)cn1)=N/O,-12.8%[38.3 µM],?,3.5,16.3,31.6µM*,-8.5%
CCN(Cc1cc2ccccc2[nH]c1=O)C(=O)c1cccc([N+](=O)[O-])c1,·,-3.8%,·,·,·,·
O=C(O)c1cccc(N2CCCC2=O)c1,5.1%[38.3 µM],-11.4%[46.1 µM],-4.6,24.8,?,20µM*
COc1ccc(S(=O)(=O)N2CCCN(CC(=O)Nc3ccc(OC)c(Cl)c3)CC2)cc1,19.9%[38.3 µM],?,-0.3,4.7,1.58µM*,-15.9%
N#CC1=C(N)Oc2n[nH]c(-c3cccs3)c2C1C1CCCCC1 (configuration not stated),27.5%[38.3 µM],?,-3.3,11.2,-7.7%,-17.6%
O=C(CN1CCN(c2ccccc2O)CC1)Nc1cc([N+](=O)[O-])ccc1Cl,-4.5%,-27.6%,·,·,22.4µM*,·
CCc1nnc(NC(=O)CSc2nnc(-c3ccccc3NC(=O)c3ccccc3)o2)s1,?,?,6.4,-7.7,-5.4%,?
Cc1c(Cl)cnc(NC(=O)COC(=O)c2ccc3ncsc3c2)c1Cl,-3.9%,5.6%,·,-15.3,-10.3%,-8.2%
CC1=Nn2c(nnc2-c2n[nH]c3c2CCC3)SC1,-6.3%[38.3 µM],-4.8%[46.1 µM],4.7,?,0.8%,-3.0%
CCCCc1nc2c(c3c1C[C@H](C)OC3)CN(C(=O)NCCCC(=O)OCC)CC2,-2.5%,·,·,·,9.4%[13.5 µM],-4.6%
O=C(Cc1ccc2c(c1)OCCO2)N1CCN(S(=O)(=O)c2cccc(C(F)(F)F)c2)CC1,11.3%,-0.9%,·,10.7,6.4%,-8.0%
CCOC(=O)CN(c1ccccn1)S(=O)(=O)c1ccccc1,-5.2%[38.3 µM],-6.7%[46.1 µM],-6.5,53.5,?,?
CCOc1ccc(C(=O)NCC(=O)OCc2c(C)noc2C)cc1,-1.9%,18.2%,4.6,3.5,-10.0%,-7.3%
COc1ccc(/C(O)=C2/C(=O)C(=O)N(CCN3CCOCC3)C2c2cccnc2)cc1OC (configuration not stated),?,17.5%[46.1 µM],?,212.5,25.1µM*,-20.3%
CN1CC(c2ccccc2)C2(SC(=S)N(Cc3ccco3)C2=O)C12C(=O)Nc1ccccc12 (configuration not stated),22.4%[38.3 µM],10µM*,6.7,-7.3,-2.1%,-15.5%
